Assay outcomes (PubChem)
TDP43 rescue – rescues yeast growth from TDP-43 toxicity | TDP-43 expressing yeast growth rescue, BacTiter-Glo, 24 h | Potency, µM (series often up to 46.1 µM), for inactives: top-dose growth rescue (activation), most hits filed as activators | hit rate 1.8% among 410,000 | AID 652104; further: % of control where 0% means no effect; nearly all actives have a fitted effect of over 50% in size
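Luminescence from BacTiter-Glo reports growth of TDP-43-expressing yeast after 24 hr at 30 deg C with compound. Cells were raffinose-pregrown to mid-log, then seeded in galactose medium at OD600=0.02.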
aSyn yeast inh – alpha-synuclein toxicity inhibition in yeast. Yeast expressing alpha-synuclein, growth rescue, BacTiter-Glo, 24 h. Potency, µM (doses to about 46.1 µM), inactives show at the highest dose growth rescue (activation), usual class: activators. hit rate 0.14% among 370,000. AID 652106; further: % of control where 0% means no effect; nearly all actives have a fitted effect of over 65% in size
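Readout is rescue of growth in alpha-synuclein-expressing yeast, so inhibitors of toxicity appear as activators. Growth after 24 hr at 30 deg C in galactose medium is quantified by luminescence.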
Abeta yeast res – A-beta toxicity reversal in yeast; yeast expressing A-beta42, growth rescue, OD600, 48 h; response scale: 0% DMSO, 100% iron-clioquinol control; Potency, µM (titrated, usually from 46.1 µM), most hits filed as activators; hit rate 0.063% among 410,000; AID 1347071; further: nearly all actives have a fitted effect of over 55% in size
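Yeast growth medium received pinned compounds, then yeast cells expressing toxic A-beta were added; plates incubated at 30 C for 48 hr. Growth read as absorbance at 600 nm, normalized to DMSO and equimolar FeCl3 plus clioquinol controls.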
Mito fusion act – blocks mitochondrial division or promotes mitochondrial fusion; S. cerevisiae fusion-defective mutant growth rescue, CellTiterGlo 48 h; Potency, µM (highest dose often 46.1 µM), inactives show top-dose growth rescue (activation), hits mostly activators; hit rate 0.23% among 320,000; AID 485298; further: % of control where 0% means no effect; nearly all actives have a fitted effect of over 45% in size
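Yeast fusion mutant, YPEG (non-fermentable carbon), compound, 48 h at 37C non-permissive; CellTiterGlo added, 10 min RT, luminescence read. Rescued growth = division inhibition.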
FUS yeast rescue – rescues growth of FUS-expressing yeast; S. cerevisiae FUS-expressing, growth rescue, OD600, 24 h; Potency, µM (titrated, usually from 76.6 µM), most hits filed as activators; hit rate 0.24% among 390,000;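 further: plate controls were DMSO vehicle for no effect and reference control for full effect; nearly all actives have a fitted effect of over 55% in size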
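Toxicity suppression screen in FUS-yeast. Cells induced with 2% galactose, starting OD 0.005, treated 24hr at 30C with compounds at multiple final concentrations; growth by OD600.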
* hit, by the source's call; i = inactive; ? = inconclusive; · = no result given; ! = not confirmed by another sample; [ ] = dose if it differs, or a comment. This is a sample that favours compounds with a hit; in the whole collection about 2.2% have one here. The call rests on the fitted dose curve; in most records, active means well fitted curve in the direction sought with a large enough effect; inconclusive means small, poorly fitted or top-dose-only effect, or another doubt; inactive means no such curve, though single readings can be large; an effect the other way counts as inactive or inconclusive. Potency means the concentration at half of the fitted maximal effect.

SMILES	TDP43 rescue	aSyn yeast inh	Abeta yeast res	Mito fusion act	FUS yeast rescue
Fc1ccc(Cn2c(-c3cccc(Br)c3)nc3ccccc32)cc1	22.4µM*	·	i	·	i
Cc1ccccc1-c1nc(S(=O)(=O)c2ccccc2)c(N2CCCC2)o1	20.6%	3.8%	i	·	i
Clc1ccc(-c2noc3ncnc(NC4CCCCC4)c23)cc1	35.5µM*	·	i	·	i
CN(Cc1ccccc1)c1ccc(C(=O)O)cc1[N+](=O)[O-]	15.8µM*	0.2%	i	12.4%	i
Cc1cnc(C(=O)Nc2ccc(C)c(S(=O)(=O)N3CCCCCC3)c2)cn1	15.8µM*	7.1%	i	7.1%	i
Cc1ccc(O)c(N=NC2=C(O)CC(C)(C)CC2=O)c1	12.0%	7.08µM*	?	3.7%	·
COCCCNC(=S)N1CCN(c2nc(-c3ccc(F)cc3)cs2)CC1	22.4µM*	-2.1%	?	-7.6%	?
Cc1ccc(CC(=O)NCc2nc(-c3cccc(C)c3)no2)cc1	17.8µM*	·	i	·	i
CCCCOc1ccc(C2(C(=O)O)CCCC2)cc1	3.7%	1.1%	?	1.9%	i
CN(Cc1ccccc1)C(=O)CCn1c(=O)oc2ccccc21	15.2%	9.2%	i	-2.8%	i
Cc1nc(NCc2ccc3c(c2)OCO3)c2oc3ccccc3c2n1	4.0%	-14.4%	i	5.7%	i
Cc1cc(C)cc(C(=O)NCC(=O)N2CCN(c3cccc(Cl)c3)CC2)c1	12.6µM*	2.4%	i	4.4%	i
CCCc1c(-c2ccc(O)cc2)nn(-c2ccc(O)cc2)c1-c1ccc(O)cc1	?	-24.5%	i	16.4µM*!	i
COCCCNc1oc(-c2ccc(COc3ccccc3C)o2)nc1C#N	15.8µM*	·	i	·	i
COc1ccc(OC)c(NC(=O)c2nc(S(=O)(=O)Cc3ccc(F)cc3)ncc2Cl)c1	3.16µM*	·	i	·	i
Cc1noc(C)c1COc1cccc(C(=O)Nc2ccc(C#N)cc2)c1	14.1µM*	-2.3%	i	5.5%	i
CC(=O)c1cccc(NC(=O)c2c(C)nn(-c3ccccc3)c2Cl)c1	16.5%	-15.5%	i	7.0%	·
CC(C)c1cc(C(C)C)c(S(=O)(=O)NC(c2ccccn2)C23CC2C3)c(C(C)C)c1 (stereo not given)	22.4µM*	?	i	·	?
Cc1ccc([N+](=O)[O-])cc1S(=O)(=O)N1CCCC1	?	1.6%	i	0.9%	i
O=C1Nc2ccccc2C1Cc1ccc(Br)cc1 (stereo not given)	15.8µM*	·	?	·	i
CCCCNc1c(C(=O)OCC)c(C)nc2c1cnn2CC	10.8%	29.9%	i	23.1µM*	i
Cn1nnnc1Sc1ncnc2scc(-c3ccc(F)cc3)c12	?	?	i	0.794µM*	?
CC(=O)CSc1ncnc2sc3c(c12)CCC3	25.1µM*	?	i	-2.0%	i
Cc1nn(CC(=O)N2CCOCC2)c(=O)c2nn(-c3ccccc3)c(C)c12	25.4%	-0.2%	i	3.4%	i
O=[N+]([O-])c1ccccc1Oc1ccc(Cl)c2cccnc12	20µM*	?	i	1.6%	i
SMILES	TDP43 rescue	aSyn yeast inh	Abeta yeast res	Mito fusion act	FUS yeast rescue
Cc1ccc([N+](=O)[O-])cc1S(=O)(=O)N1CCC(C)CC1	15.8µM*	12.8%	i	1.4%	i
COc1cc(/C=N/Nc2nc(Nc3ccccc3)nc(-n3nc(C)cc3C)n2)cc(OC)c1OC	-4.7%[0.397 µM]	-0.1%	?	1.6%	?
CCN(CC)S(=O)(=O)c1cnccc1N1CCN(c2cccc(Cl)c2)CC1	?	2.0%	i	12.6µM*	i
O=C(NNc1nc2c(F)cccc2s1)C1COc2ccccc2O1 (stereo not given)	-12.5%[0.397 µM]	1.6%	i	-0.2%	i
CC(=O)Nc1ccc(S(=O)(=O)N(C)CC(=O)OCC(=O)Nc2cc(C)on2)cc1	-15.4%	-3.1%	i	-1.8%	i
CCOC(=O)C1=C(C)N(CC(C)C)C(=O)/C1=C\c1ccc(OCC(=O)Nc2ccccc2)cc1	17.8µM*	4.9%	i	-2.3%	i
CCc1ccc(NC(=O)Cn2ccn(-c3ccc(OC)cc3)c(=O)c2=O)cc1	-3.1%	·	i	·	i
